{
  "source": "the supplement of paper PMC8728848",
  "experiment_in_all_cases": "glycan array binding signal (z-score within array); higher = stronger binding",
  "conditions_in_all_cases": "glycan notation: IUPAC condensed, linker removed",
  "key": {"[1]": {"molecular_target": "Fuc(a1-2)Gal(b1-3)GalNAc(a1-3)[Fuc(a1-2)]Gal(b1-4)GlcNAc", "in_short": "(§1)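 Negative Z-scores can be read as non-binding. The Z-score is calculated within each array and then averaged across arrays of one protein sequence at different concentrations or buffers and across linkers. Arrays, 3228 in all, were curated from the Consortium for Functional Glycomics database and kept only where the protein sequence was available.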"}, "[2]": {"molecular_target": "Fuc(a1-2)Gal(b1-3)GlcNAc(b1-2)Man(a1-3)[Fuc(a1-2)Gal(b1-3)GlcNAc(b1-2)Man(a1-6)]Man(b1-4)GlcNAc(b1-4)[Fuc(a1-6)]GlcNAc", "in_short": "as §1"}, "[3]": {"molecular_target": "Fuc(a1-2)Gal(b1-3)[Fuc(a1-4)]GlcNAc(b1-2)Man(a1-3)[Fuc(a1-2)Gal(b1-3)[Fuc(a1-4)]GlcNAc(b1-2)Man(a1-3)]Man(b1-4)GlcNAc(b1-4)GlcNAc", "in_short": "as §1"}, "[4]": {"molecular_target": "Fuc(a1-2)Gal(b1-3)[Fuc(a1-4)]GlcNAc(b1-2)Man(a1-3)[Fuc(a1-2)Gal(b1-3)[Fuc(a1-4)]GlcNAc(b1-2)Man(a1-6)]Man(b1-4)GlcNAc(b1-4)[Fuc(a1-6)]GlcNAc(b1-4)[Fuc(a1-6)]GlcNAc", "in_short": "as §1"}, "Fuc(a1-2)Gal(b1-4)Glc": {"molecular_target": "Fuc(a1-2)Gal(b1-4)Glc", "in_short": "as §1"}, "[5]": {"molecular_target": "Fuc(a1-2)Gal(b1-4)GlcNAc(b1-3)GalNAc", "in_short": "as §1"}, "[6]": {"molecular_target": "Fuc(a1-2)Gal(b1-4)GlcNAc(b1-6)GalNAc", "in_short": "as §1"}, "[7]": {"molecular_target": "Fuc(a1-2)[GalNAc(a1-3)]Gal(b1-3)GlcNAc(b1-3)GalNAc", "in_short": "as §1"}, "[8]": {"molecular_target": "Fuc(a1-2)[GalNAc(a1-3)]Gal(b1-4)GlcNAc(b1-2)Man(a1-3)[Fuc(a1-2)[GalNAc(a1-3)]Gal(b1-4)GlcNAc(b1-2)Man(a1-6)]Man(b1-4)GlcNAc(b1-4)GlcNAc", "in_short": "as §1"}, "[9]": {"molecular_target": "Fuc(a1-2)[GalNAc(a1-3)]Gal(b1-4)[Fuc(a1-3)]GlcNAc(b1-3)GalNAc", "in_short": "as §1"}, "[10]": {"molecular_target": "Fuc(a1-2)[GalNAc(a1-4)]Gal(b1-4)GlcNAc", "in_short": "as §1"}, "[11]": {"molecular_target": "Fuc(a1-3)[Gal(b1-4)]GlcNAc(b1-2)Man", "in_short": "as §1"}, "[12]": {"molecular_target": "Gal(a1-3)[Gal(a1-4)]Gal(b1-4)GlcNAc", "in_short": "as §1"}, "Gal(a1-4)Gal(b1-4)GlcNAc": {"molecular_target": "Gal(a1-4)Gal(b1-4)GlcNAc", "in_short": "as §1"}, "Gal(a1-6)Glc": {"molecular_target": "Gal(a1-6)Glc", "in_short": "as §1"}, "[13]": {"molecular_target": "Gal(b1-3)GalNAc(a1-3)[Fuc(a1-2)]Gal(b1-4)GlcNAc", "in_short": "as §1"}, "[14]": {"molecular_target": "Gal(b1-3)GlcNAc(b1-2)Man(a1-3)[Gal(b1-3)GlcNAc(b1-2)Man(a1-6)]Man(b1-4)GlcNAc(b1-4)GlcNAc", "in_short": "as §1"}, "[15]": {"molecular_target": "Gal(b1-3)GlcNAc(b1-3)Gal(b1-4)GlcNAc(b1-2)[Gal(b1-3)GlcNAc(b1-3)Gal(b1-4)GlcNAc(b1-6)]Man(a1-6)[Gal(b1-3)GlcNAc(b1-3)Gal(b1-4)GlcNAc(b1-2)Man(a1-3)]Man(b1-4)GlcNAc(b1-4)[Fuc(a1-6)]GlcNAc", "in_short": "as §1"}, "Gal(b1-3)GlcNAc6S": {"molecular_target": "Gal(b1-3)GlcNAc6S", "in_short": "as §1"}, "[16]": {"molecular_target": "Gal(b1-3)[Fuc(a1-4)]GlcNAc(b1-6)GalNAc", "in_short": "as §1"}, "[17]": {"molecular_target": "Gal(b1-4)GlcNAc(b1-2)Man(a1-6)[Man(a1-3)]Man(b1-4)GlcNAc(b1-4)GlcNAc", "in_short": "as §1"}, "[18]": {"molecular_target": "Gal(b1-4)GlcNAc(b1-3)Gal(b1-4)GlcNAc", "in_short": "as §1"}},
  "note": "Shown is part of a subset that was picked to be rich in the strongest signals.",
  "data": [
    {"binder": "PX14367B-bvu-516-23-516 (Bacteroides vulgatus) (protein) LDTIPTTYVDAGSVFGKTGDAEKVLNGGWNYLMETFNSYANPGYGAMLRANDAMGSDVVLNSKYGFRTHNEFSAIYGKGGTNTLSWLLAYRVINDCNGVLDNIDAAEGTQADRNRIKGQALALRGFLYLHLASCYSFAIDKDPDAVCAPIYTQSTDETIAAEGKPASSVSEVYAQSINDLEEALELIPETYVRDAKHKIDNEVVLGILSRACLYARQWEKAKTYSDKLLAKDNYLMTESEYKAGFNSVDNKEWIWGHAQTNDQSNASYQFHYLDTTTKGSYYYSFNVDPYFRDLFEDGDYRKEMLFWATDPGADVESAAYVWMRNSKFRFRDIENQLGDIVLMRVAEIYLINAEAKAHLNDPDAINKLNDLKTARGAKTIHTNLSQQDLLETIWLERRKELWGEGFSLIDIIRNQQTVVRNAYPEGPIDYIYTDENGQTHTLKKKTQGHRFFNFPDKSAFCPNSKYYLYRITDSEELANKNLYKDHPKLSIYTK", "values": [
      {"measurement": "glycan array binding signal (z-score)", "setting": "[1]", "result": -0.284},
      {"measurement": "glycan array binding signal (z-score)", "setting": "[2]", "result": -0.028},
      {"measurement": "glycan array binding signal (z-score)", "setting": "[3]", "result": -0.201},
      {"measurement": "glycan array binding signal (z-score)", "setting": "[4]", "result": -0.237},
      {"measurement": "glycan array binding signal (z-score)", "setting": "Fuc(a1-2)Gal(b1-4)Glc", "result": -0.35},
      {"measurement": "glycan array binding signal (z-score)", "setting": "[5]", "result": -0.282},
      {"measurement": "glycan array binding signal (z-score)", "setting": "[6]", "result": -0.204},
      {"measurement": "glycan array binding signal (z-score)", "setting": "[7]", "result": -0.26},
      {"measurement": "glycan array binding signal (z-score)", "setting": "[8]", "result": 7.56},
      {"measurement": "glycan array binding signal (z-score)", "setting": "[9]", "result": 0.034},
      {"measurement": "glycan array binding signal (z-score)", "setting": "[10]", "result": 4.75},
      {"measurement": "glycan array binding signal (z-score)", "setting": "[11]", "result": -0.331},
      {"measurement": "glycan array binding signal (z-score)", "setting": "[12]", "result": 5.23},
      {"measurement": "glycan array binding signal (z-score)", "setting": "Gal(a1-4)Gal(b1-4)GlcNAc", "result": -0.328},
      {"measurement": "glycan array binding signal (z-score)", "setting": "Gal(a1-6)Glc", "result": -0.252},
      {"measurement": "glycan array binding signal (z-score)", "setting": "[13]", "result": -0.361},
      {"measurement": "glycan array binding signal (z-score)", "setting": "[14]", "result": 7.76},
      {"measurement": "glycan array binding signal (z-score)", "setting": "[15]", "result": 4.21},
      {"measurement": "glycan array binding signal (z-score)", "setting": "Gal(b1-3)GlcNAc6S", "result": -0.243},
      {"measurement": "glycan array binding signal (z-score)", "setting": "[16]", "result": 4.48},
      {"measurement": "glycan array binding signal (z-score)", "setting": "[17]", "result": 4.25},
      {"measurement": "glycan array binding signal (z-score)", "setting": "[18]", "result": -0.337}
    ]}
  ]
}
